# Test results published in PubChem BioAssay AID651821 (The Scripps Research Institute Molecular Screening Center, 2012).
# About 4,700 (1.3%) of roughly 370,000 compounds were called active. The sample holds actives, similar compounds and a random draw of the others, so the mix is not that of the screen.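 The calls were made as follows: active = inhibition above the plate cutoff, the mean of all test compounds on that plate plus 3 SD (cut at about 35% in these data); inactive = the rest.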
# Test: binders of r(CAG) RNA repeats, primary screen, biochemical, fluorescence (AID 651821);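 also: 0% = DMSO alone and 100% = 100 µM mitoxantrone as full dye displacement; higher means more dye released from RNA so lower well fluorescence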
# Details: r(CAG) RNA repeat, TO-PRO-1 dye displacement fluorescence; at 3 µM; stronger effect = higher value
row,SMILES,inhibition
1,CCOC(=O)C1=C(O)/C(=C/c2cc(C)n(-c3ccccc3)c2C)N=C1C,8.38% (inactive)
2,CO[C@@H]1[C@@H](OC(N)=O)[C@@H](O)C(Oc2ccc3c(O)c(NC(=O)c4ccc(O)c(CC=C(C)C)c4)c(=O)oc3c2C)OC1(C)C (stereo partly drawn),49.8% (active)
3,Cc1ccc(NC(=O)N2CCC(c3nc4c(nnn4Cc4c(F)cccc4Cl)c(=O)[nH]3)CC2)cc1,3.25% (inactive)
4,CC(=O)OCCN1CCCC12CCC(c1ccccc1)CC2 (stereo not drawn),2.02% (inactive)
5,COc1ccc(Cn2cc(COC(=O)N(C)Cc3ccccc3)nn2)cc1,-0.97% (inactive)
6,CC1(OC(=O)C2CCCC2)C(=O)C=C2C=C(c3ccc(C#N)cc3)OC=C2C1=O (stereo not drawn),50.7% (active)
7,CNS(=O)(=O)c1ccc(NC(=O)C2CC(=O)N(c3ccc(Cl)cc3)C2)cc1 (stereo not drawn),6.47% (inactive)
8,C=CC1=CCN(S(=O)(=O)C(C)(C)C)[C@@H]1CCO,8.95% (inactive)
9,O=C(NCc1ccccc1)[C@H]1CCCN1C(=O)[C@@H]1CCCN1C(=O)c1ccc(Cl)cc1Cl,1.95% (inactive)
10,CC(=O)N1CCCN(C2=Nc3ccccc3Sc3ccccc32)CC1,-1.49% (inactive)
11,Cc1ccc(-n2c(COc3ccccc3)nnc2SCC(=O)Nc2ccc3c(c2)OCCO3)cc1,7.21% (inactive)
12,CN(c1ccccc1)S(=O)(=O)c1ccc(C(=O)NCc2cccnc2)cc1,2.25% (inactive)
13,O=C(CCl)NC1CCCCN(Cc2cccc(C(F)(F)F)c2)C1=O (stereo not drawn),1.48% (inactive)
14,CCc1c(-c2ccccc2OC)ncn1CCc1ccccc1OC,-2.09% (inactive)
15,CCc1ccccc1NC(=O)CSc1nnc(-c2cccs2)o1,-0.17% (inactive)
16,O=C(Nc1cccc(Cl)c1)Nc1ccccc1NS(=O)(=O)c1cccs1,48.5% (active)
17,CCOC(=O)C1=C(C(=O)OCC)C2N(Cc3ccc(C#N)cc3)c3ccccc3[C@@]23C[C@@H](C(=O)OC)N(S(=O)(=O)c2ccc(F)cc2)C3=N1 (stereo partly drawn),15.6% (inactive)
18,O=C1CCCCC1C(=O)c1ccccc1 (stereo not drawn),-0.64% (inactive)
19,COc1ccc(COC(=O)NC(C(=O)O)c2ccccc2)cc1 (stereo not drawn),41.2% (active)
20,Cc1ccc(CNC(=O)C2CCN(S(=O)(=O)c3ccc4nc5c(c(C(=O)O)c4c3)CC(C)CC5)CC2)cc1 (stereo not drawn),51.8% (active)
21,CCOc1ccc(OCCSc2nc3ccccc3n2CC(=O)O)cc1,7.86% (inactive)
22,O=C(COc1ccccc1)Nc1nonc1NC(=O)COc1ccccc1,8.22% (inactive)
23,Cn1cc(S(=O)(=O)Nc2ccc(Cl)cc2Cl)c(=O)n(C)c1=O,1.76% (inactive)
24,COC(=O)[C@]12C[C@H](CC(=O)NCCc3ccccc3OC)C(=O)N(Cc3ccccc3)C1=C[C@H](C(C)C)O[C@@H]2C1CC1,0.77% (inactive)
25,CC[C@@H](C)[C@H](NC(=O)CCc1c(C)c2cc3c4c(oc3c(C)c2oc1=O)CCCC4)C(=O)O,36.8% (active)
26,O=C(COc1ccccc1)Nc1ccc(C(=O)N2CCCC2)cc1,-1.86% (inactive)
27,COC(=O)c1c(-c2ccc(OC)cc2)c2c(c3c4ccccc4n(S(=O)(=O)c4ccc(C)cc4)c13)C(=O)N(C)C2,14.9% (inactive)

row,SMILES,inhibition
1,CN(C)[C@H]1CCN(c2cccc3c2S(=O)(=O)N2CC[C@H](C2)O3)C1,1.39% (inactive)
2,COc1ccc(S(=O)(=O)NC(C)c2ccccc2)cc1C(=O)N1CCCCC1 (stereo not drawn),-7.44% (inactive)
3,CC1=CC2=NC(=O)/C(=C/c3coc4ccccc4c3=O)C(=N)N2O1,-66.6% (inactive)
4,COc1cccc(CNC(=O)[C@H]2CCCN2C(=O)[C@H]2CCCN2C(=O)c2ccc(F)cc2)c1,0.66% (inactive)
5,CC[C@H](NC(=O)[C@H](Cc1ccccc1)NC(=O)[C@H]1O[C@@H](n2cnc3c(=O)[nH]c(N)nc32)[C@H](O)[C@@H]1O)c1ccccc1,14.3% (inactive)
6,O=C(Nc1ccc2ccccc2c1)Nc1ccc2snnc2c1,47.6% (active)
7,CCOc1ccc(-n2c(SCC(=O)Nc3cc(C)c(NC(=O)c4ccccc4)cc3OC)nnc2-c2cccs2)cc1,10.2% (inactive)
8,C/C(=N\NC(=O)c1ccc(NS(=O)(=O)c2cccs2)cc1)c1ccc2ccccc2c1,19.2% (inactive)
9,COc1ccc(CCNC(=O)CSc2nc3c([nH]2)c(=O)n(C)c(=O)n3C)cc1,1.31% (inactive)
10,CN(CCO)c1cccc2c1S(=O)(=O)N(Cc1cn(Cc3ccc(C(F)(F)F)cc3)nn1)Cc1ccccc1O2,-1.07% (inactive)
11,Cc1ccc2c(CN3CCN(S(=O)(=O)c4ccccc4C(F)(F)F)CC3)cc(=O)oc2c1,10% (inactive)
12,COc1ccc2[nH]c3c(C)c4cc[n+](C)cc4c(C)c3c2c1,39.2% (active)
13,CCc1cccc(C)c1N(C(=O)Cn1c(CO)nc2ccccc21)C(C)COC (stereo not drawn),-9.89% (inactive)
14,Cc1cc(C)c(C#N)c(SCc2ccc3c(c2)OCO3)n1,4% (inactive)
15,COC(=O)CCCC1=CC2=C(c3ccccc3)C(=O)C(C)(OC(=O)C3CCCC3)C(=O)C2=CN1c1ccc(OC)cc1 (stereo not drawn),6.99% (inactive)
16,O=C(Nc1cccc(F)c1)c1cc(-c2ccco2)nc2ccccc12,35% (active)
17,N#CCC[C@H]1CC[C@]2(CCCN(Cc3ccc(Cl)cc3)C2)O1,1.52% (inactive)
18,O=C(N1CCOCC1)N1CC[C@H]2[C@H](CCCN2Cc2ccc(F)cc2)C1,-0.35% (inactive)
19,CC1(C(=O)NS(=O)(=O)c2ccccc2)CCN1C(=O)Cc1ccc(-c2ccccc2)cc1 (stereo not drawn),41.7% (active)
20,O=C(NC(=S)Nc1ncccn1)c1ccccc1Br,-2.07% (inactive)
21,CCSc1nc(-c2ccc(OC)cc2)cc(-c2ccc(OC)cc2)c1C#N,0.76% (inactive)
22,C#CCN([C@@H](C)C(=O)OCC)S(=O)(=O)c1ccc(Br)cc1F,2.12% (inactive)
23,O=C(CCC1CCCN(Cc2ccc(O)c(Cl)c2)C1)NCc1ccccc1F (stereo not drawn),-2.68% (inactive)
24,COC(=O)[C@]12C[C@H](CC(=O)NCCCCc3ccccc3)C(=O)N(Cc3ccc4c(c3)OCO4)C1=C[C@H](C(C)(C)C)O[C@@H]2C,9.49% (inactive)
25,NS(=O)(=O)c1ccc(NC2=CC(c3ccc(F)cc3)N(c3ccc(S(N)(=O)=O)cc3)C2=O)cc1 (stereo not drawn),45.7% (active)
26,Cc1ccc(S(=O)(=O)N2C[C@H]3C(=O)C[C@@H](c4cccc5ccccc45)N(S(=O)(=O)c4ccc(C)cc4)[C@H]3C[C@H]2c2ccc(Cl)cc2)cc1,13.6% (inactive)
